Compound activity deposited in PubChem by National Center for Advancing Translational Sciences (NCATS).
D1 antag: Antagonist of Human D 1 Dopamine Receptor: qHTS; D(1A) dopamine receptor (Homo sapiens), P21728; HEK293 TREx D1 cells, calcium flux, dopamine EC80; active compounds read low; activity change, negative = inhibition, % at 10 µM; 360,000 compounds, 3.2% hits; in the data active = activity change below about -30%; also: % is scaled to controls: 0 for no effect and ±100 for the full control effect
Target sequence (P21728 whole entry, looked up): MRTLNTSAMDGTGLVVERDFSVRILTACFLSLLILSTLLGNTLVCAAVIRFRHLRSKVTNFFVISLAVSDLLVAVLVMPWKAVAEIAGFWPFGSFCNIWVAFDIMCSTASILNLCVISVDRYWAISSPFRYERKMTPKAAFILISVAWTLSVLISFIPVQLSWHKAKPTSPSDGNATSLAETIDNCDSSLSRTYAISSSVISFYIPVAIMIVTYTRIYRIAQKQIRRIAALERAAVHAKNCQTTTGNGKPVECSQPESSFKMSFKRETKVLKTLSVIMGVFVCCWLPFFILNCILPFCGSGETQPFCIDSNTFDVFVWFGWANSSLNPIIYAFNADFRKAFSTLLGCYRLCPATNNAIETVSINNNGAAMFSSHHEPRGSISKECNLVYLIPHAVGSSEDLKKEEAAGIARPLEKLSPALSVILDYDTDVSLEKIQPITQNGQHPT
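Tetracycline-induced HEK293 T-REx cells with force-coupled D1 receptor were loaded with a no-wash calcium dye. Compound was added after a 10 s baseline and read kinetically for 180 s; EC80 dopamine was then added and calcium flux followed another 180 s.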
USP1 inh: Inhibitors of USP1/UAF1: Primary Screen; Ubiquitin carboxyl-terminal hydrolase 1 (Homo sapiens), O94782; recombinant USP1/UAF1, Ub-Rhodamine cleavage fluorescence; Potency, µM (doses to about 57.1 µM), for the others: at the highest dose activity change, negative = inhibition, actives largely listed as inhibitors; 390,000 compounds, 0.23% hits; AID 743255, 2014; also: potency is read from the fitted curve at half-maximal effect; % is scaled to controls: 0 for no effect and ±100 for the full control effect; nearly all actives have a fitted effect of over 60% in size
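In this screen, compounds sit with the deubiquitinase complex (1nM) for 15 min at room temperature before Ub-Rho is added at 150nM final. Fluorescence rise is then followed for 6 reads every 60 seconds.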
TRHR enhancer-1: qHTS for Small Molecule Agonists and Allosteric Enhancers of Human TRH Receptor: Primary Screen for Enhancers; TRHR cells, fluo-8 calcium fluorescence, EC20 TRH enhancement; Thyrotropin-releasing hormone receptor (Homo sapiens), P34981; 360,000 compounds, 0.66% hits; enhancement, % at 2 µM; in the data active = enhancement above about 30%; also: 0% is about no effect
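TRHR-expressing cells loaded with fluo-8 calcium dye were read kinetically (ex 480/em 530) during compound addition, then stimulated with an EC20 of TRH (10 nM final). Enhancement of the Gq-mediated intracellular calcium response was scored.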
D1 ag: Allosteric Agonists of the Human D1 Dopamine Receptor: qHTS; 360,000 compounds, 1% hits; HEK293 T-REx D1 cells, calcium flux, agonist mode; AID 504660, 2011; activation, % at 2 µM; D(1A) dopamine receptor (Homo sapiens), P21728; in the data active = activation above about 30%; also: 0% is about no effect
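Agonism was scored from calcium flux recorded over 180 s (1 read/s) after pintool compound addition, following a 10-cycle baseline. Cells were inducible force-coupled HEK293 TREx D1, plated overnight at 30 C and loaded with no-wash calcium dye.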
TRHR agonist-1: qHTS for Small Molecule Agonists and Allosteric Enhancers of Human TRH Receptor: Primary Screen for Agonists; Thyrotropin-releasing hormone receptor (Homo sapiens), P34981; TRHR cells, calcium flux fluo-8, FDSS agonist mode; activation, % at 2 µM; 360,000 compounds, 0.18% hits; in the data active = activation above about 30%; also: 0% is about no effect
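Fluo-8-loaded TRHR cells; 10 s baseline, compound added, kinetic Ca2+ fluorescence read 1/s, agonist mode.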
D1 PAM: Potentiators of Human D1 Dopamine Receptor: qHTS. 360,000 compounds, 0.036% hits. D(1A) dopamine receptor (Homo sapiens), P21728. potentiation, % at 10 µM. AID 504651, 2011. HEK293 TREx D1 cells, calcium flux, dopamine EC20 potentiation; in the data active = potentiation above about 30%; also: 0% is about no effect
TRHR enhancer-2: qHTS for Small Molecule Agonists and Allosteric Enhancers of Human TRH Receptor: Confirmation Screen for Enhancers; shares compounds with TRHR enhancer-1; TRH receptor cell assay, enhancer confirmation qHTS; activity change, negative = inhibition, % at 46.1 µM; 970 tested, under 10 active; AID 493076, 2011;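 also: compound effect scored on response to added TRH at EC20 of 10 nM; 0% is about no effect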
TRHR agonist-2: qHTS for Small Molecule Agonists and Allosteric Enhancers of Human TRH Receptor: Confirmation Screen for Agonists. AID 493078, 2011. shares compounds with TRHR enhancer-1. Potency, µM (top dose mostly 46.1 µM), for inactives: at the highest dose activation, actives largely listed as activators. 970 compounds, 8% hits. TRHR-expressing cells, agonist activation read-out; also: potency is read from the fitted curve at half-maximal effect; 0% is about no effect; nearly all actives have a fitted effect of over 75% in size
Numbers without * were called inactive; ? = inconclusive; · = not tested or not shown. Most compounds without a hit are left out; they make up all but 4.4% or so of the library. Unless noted, calls follow the shape of the dose curve; as a rule, active = well fitted curve in the direction sought with a large enough effect; inconclusive = small, poorly fitted or top-dose-only effect, or another doubt; inactive = no such curve, though single readings can be large; an effect the other way counts as inactive or inconclusive.

SMILES | D1 antag | USP1 inh | TRHR enhancer-1 | D1 ag | TRHR agonist-1 | D1 PAM | TRHR enhancer-2 | TRHR agonist-2
COC(=O)c1sc(-c2ccccc2)cc1NC(=O)c1ccc(F)cc1 | -8 | -16% | -5 | 1 | -1 | 0 | · | ·
COc1cc(OC)c(NC(=O)CN2CCCN(Cc3ccccc3C)S2(=O)=O)cc1Cl | 8 | -9% | 0 | -1 | 0 | 0 | · | ·
CCc1ccc(N(CC)C(=O)Cn2c(=O)oc3ccccc32)cc1 | 2 | -7% | 5 | 1 | 0 | 2 | · | ·
COc1ccc2c(C)c(CCC(=O)NCCc3ccc(OC)c(OC)c3)c(=O)oc2c1 | -13 | -17% | 3 | -1 | -1 | 0 | · | ·
COC(=O)C1=NN(C(=O)c2ccc(Cl)cc2)C(O)(c2ccccc2)C1 (configuration not stated) | 3 | ? | -6 | 30* | 47* | -4 | -7 | 18µM*
COC(=O)c1cc(S(=O)(=O)N2CCN(c3cccc(C)c3C)CC2)c[nH]1 | -3 | -16% | 48* | 8 | 0 | -20 | -7 | -1%
COc1ccc(CCNC(=O)CCCn2c(=O)c3cccn3c3ccc(F)cc32)cc1OC | -12 | -5% | -8 | 4 | 0 | -3 | · | ·
C/C(=N\Nc1cc(-c2ccccc2)nc(-c2ccccc2)n1)c1ccc(O)c(C)c1 | 0 | -12% | 1 | 2 | 0 | -13 | · | ·
COc1ccc2nc(NC(=O)C3CC(=O)N(c4ccc5c(c4)OCCO5)C3)sc2c1 (configuration not stated) | 1 | -12% | 49* | 3 | 0 | -4 | ? | -1%
CCn1ccnc1[C@@H]1C[C@H]2CN(Cc3ccccc3OC)C(=O)[C@]23CCCN13 | -1 | -21% | 46* | 1 | 0 | -2 | -7 | 0%
CCOC(=O)CSc1nc2ccc(NC(=O)COc3ccc(F)cc3)cc2s1 | 2 | -29% | 1 | 5 | -1 | -1 | · | ·
COc1cccc(NC(=O)c2cc3ccccc3o/c2=N\O)c1 | -1 | -13% | 49* | 0 | 0 | 2 | 6 | -1%
Cc1ccc2[nH]c(=O)c3cc(C(=O)N4CCN(c5ccccc5)CC4)sc3c2c1 | 9 | -22% | 1 | -1 | 0 | 3 | · | ·
Cc1cc(NC(=O)CN2C(=O)/C(=C/c3cccc(Br)c3)SC2=S)no1 | 5 | -23% | 47* | 3 | 1 | -11 | 7 | 2%
Cc1ccc(C)c(N2CCN(CCCNC(=O)c3nnc(Cc4ccc(F)cc4Cl)o3)CC2)c1 | -23 | -7% | -1 | 17 | 0 | -4 | · | ·
CC1CCc2c(sc(NC(=O)c3ccccc3)c2C(=O)Nc2ccccc2)C1 (configuration not stated) | 4 | -12% | 2 | -1 | -1 | -1 | · | ·
O=[N+]([O-])c1ccc(/C=C/C2=NN(c3ccccc3)C(c3ccco3)C2)o1 (configuration not stated) | -4 | -10% | -9 | 97* | 40* | 0 | -5 | ?
C=CCN1CCc2c(cc(O)c(O)c2Br)[C@@H](c2ccccc2)C1 | · | -20% | · | · | · | · | · | ·
COC(=O)c1ccc(C23CC4(C2)[C@H](CN(Cc2ccc(C(F)(F)F)cc2)[C@@H]4c2ccccc2)C3c2ccc(C(F)(F)F)cc2)cc1 (some centres not stated) | 23 | · | 0 | 2 | 0 | 0 | · | ·
O=C(Nc1ccccn1)N1CCOCC1 | 0 | 1% | 48* | 1 | 0 | -4 | -2 | -1%
Cc1ccc(NC(=O)CN2CCc3ccccc3C2)cc1S(=O)(=O)N(C)C | -2 | ? | 58* | 4 | 0 | -6 | -4 | 0%
O=c1[nH]c(-c2ccc(O)cc2)nc2scc(-c3cccs3)c12 | -18 | -20% | 47* | 3 | 1 | -6 | 4 | 1%
Cn1c(SCC(N)=O)nc2c([nH]c3ccccc32)c1=O | 4 | -13% | -1 | 0 | 0 | 1 | · | ·
Cc1ccc2[nH]c(CCN(C)C)c(CC#N)c2c1 | 9 | -3% | 66* | 20 | 0 | -2 | -6 | ?
O=C(CSc1nc2ccccc2nc1Cc1ccc(Cl)cc1)NCCc1ccccc1 | -9 | -3% | -4 | 1 | 0 | -2 | · | ·
SMILES | D1 antag | USP1 inh | TRHR enhancer-1 | D1 ag | TRHR agonist-1 | D1 PAM | TRHR enhancer-2 | TRHR agonist-2
Cc1ccc(NC(=O)CSCC(=O)NCc2ccco2)cc1 | -22 | -18% | 46* | 3 | 0 | -1 | 2 | 1%
CCOC(=O)C1CCCN(c2c(Nc3ccc(C)c(C)c3)c(=O)c2=O)C1 (configuration not stated) | -7 | -16% | 57* | 1 | -1 | -9 | -3 | 3%
COc1cc(NC(=O)c2c(F)cccc2F)nc(OC)n1 | -7 | -3% | 2 | 2 | 0 | 0 | · | ·
CCOC(=O)c1c(C)[nH]c(CCC(=O)NCc2ccccc2Cl)c1C | -2 | -26% | 0 | -2 | 0 | -1 | · | ·
Cc1ccc(S(=O)(=O)N2CCN(CC(=O)Nc3ccc4c(c3)CCC4)CC2)cc1C | -2 | -21% | 44* | 3 | 0 | -2 | -2 | 4%
COc1cccc(C2c3[nH]c4ccccc4c3CCN2Cc2cnn(C)c2)c1 (configuration not stated) | -22 | -11% | 61* | 2 | 0 | -2 | 3 | ?
CCC1(C)Cc2c(sc3c2c(=O)n(C)c2nnc(SCCc4ccccc4)n32)CO1 (configuration not stated) | 8 | -1% | 65* | 0 | 0 | 4 | -9 | 0%
CN(C)c1ccc(CNc2nc(-c3ccco3)nn2S(=O)(=O)c2ccc3ccccc3c2)cc1 | 3 | ? | -1 | -2 | -1 | -1 | · | ·
